High-throughput results from PubChem BioAssay.
HepG2 viability: counter-screen for TGF-b inhibitors: cytotoxicity in HepG2 cells; Potency, µM (titrated, usually from 46.1 µM), hits mostly cytotoxic; HepG2 CAGA-GFP viability, ATP luminescence, 18 h; hit rate 0.76% among 410,000; AID 588856
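HepG2 CAGA-GFP cells (1000/well, DMEM with 1% FBS) received compound, then TGF-beta at 500 pg/mL final, and were incubated 18 hours at 37 degrees C. Viability was read by CellTiter-Glo luminescence. Media-only wells were set as complete cell-killing and DMSO as no toxicity.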
IL1B secr inh: inflammasome signaling inhibition, IL-1 beta readout; THP-1 LPS/ATP IL-1B secretion, AlphaLISA, 16 h; stronger effect = lower value; activity change, % at 57.5 µM; hit rate 4.7% among 360,000; in the data active = activity change below about -50%; inconclusive = mostly about -30% to -49%
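THP-1 cells pretreated 1 hr with compounds (up to 57.5 uM final), then stimulated with LPS (250 ng/mL final) plus ATP (1.25 mM final); secreted IL-1B measured by AlphaLISA after 16 hr, decreased signal indicating inhibition.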
TGFb SMAD3 inh: TGF-b pathway inhibition; HepG2 CAGA-GFP TGF-b/SMAD3 reporter, GFP fluorescence, 18 h; TGF-beta stimulated, 500 pg/mL final; Potency, µM (titrated, usually from 46.1 µM), usual class: inhibitors; hit rate 1.2% among 410,000; note: nearly all actives have a fitted effect of over 65% in size
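Using HEPG2 CAGA-GFP reporter cells at 1000 cells/well, we pinned test compounds, stimulated with recombinant TGF-beta (500 pg/mL final) and measured total well GFP after 18 h.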
DT40 TDP1 no CPT: qHTS for Inhibitors of human tyrosyl-DNA phosphodiesterase 1 (TDP1): qHTS in cells in absence of CPT; DT40 Tdp1-/- hTDP1 cells, no CPT, ATP luminescence, 48 h; Potency, µM (top dose mostly 46.2 µM), usual class: inhibitors; hit rate 15% among 420,000; note: nearly all actives have a fitted effect of over 55% in size
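A cellular qHTS used chicken DT40 cells lacking endogenous Tdp1 but carrying stably transfected human TDP1. Compounds were applied without camptothecin, and cell growth kinetics were judged by ATP-dependent luminescence after ≥48 hr.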
TDP1 inh: blocks human tyrosyl-DNA phosphodiesterase 1; Q9NUW8; recombinant TDP1, AlphaScreen DNA substrate cleavage; Potency, µM (series often up to 130 µM), most hits filed as inhibitors; hit rate 0.28% among 350,000; AID 485290; note: nearly all actives have a fitted effect of over 40% in size
Target sequence (Q9NUW8 whole entry, looked up): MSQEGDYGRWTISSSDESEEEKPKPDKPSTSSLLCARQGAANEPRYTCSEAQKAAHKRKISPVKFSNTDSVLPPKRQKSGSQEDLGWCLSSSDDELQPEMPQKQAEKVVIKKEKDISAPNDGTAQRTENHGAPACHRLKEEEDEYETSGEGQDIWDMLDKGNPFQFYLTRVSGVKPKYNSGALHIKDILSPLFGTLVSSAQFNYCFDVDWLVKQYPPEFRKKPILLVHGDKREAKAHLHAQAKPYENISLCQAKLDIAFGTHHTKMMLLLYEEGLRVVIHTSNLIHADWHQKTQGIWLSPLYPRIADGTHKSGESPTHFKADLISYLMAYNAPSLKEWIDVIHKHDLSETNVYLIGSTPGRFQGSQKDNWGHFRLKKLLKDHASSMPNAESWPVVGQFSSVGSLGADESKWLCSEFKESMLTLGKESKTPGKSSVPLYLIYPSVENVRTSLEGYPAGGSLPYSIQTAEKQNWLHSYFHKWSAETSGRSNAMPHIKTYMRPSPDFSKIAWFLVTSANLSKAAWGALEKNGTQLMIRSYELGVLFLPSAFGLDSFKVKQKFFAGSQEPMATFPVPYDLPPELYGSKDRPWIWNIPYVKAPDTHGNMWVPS
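Steps: enzyme plus compound, 15 min RT; add biotin/phosphotyrosine-FITC oligonucleotide (15 nM final), react 5 min; add donor/acceptor beads (10 ug/ml final), 10 min; read AlphaScreen. Tdp1 at 1 nM final.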
TDP1 cell CPT: growth inhibition of DT40 Tdp1-/-;hTDP1 cells with camptothecin (screen for TDP1 inhibitors). Potency, µM (highest dose often 46.2 µM), actives largely listed as inhibitors. hit rate 12% among 420,000. chicken DT40 Tdp1-/-;hTDP1 cells + 20 nM CPT, ATP luminescence, 48 h; note: nearly all actives have a fitted effect of over 55% in size
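Chicken DT40 Tdp1-/- cells complemented with human TDP1, 400 cells/well, exposed to compounds plus 20 nM camptothecin for at least 48 h at 37 C; viability read as ATP content by CellTiter-Glo luminescence.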
A number is an active result; . = inactive; ? = inconclusive; / = no result shown; ! = not confirmed by another sample; [ ] = remark or other dose. This is a sample that favours compounds with a hit; in the whole collection about 18% have one here. Unless noted, calls come from the whole dose curve; as a rule, active = well fitted curve in the direction sought with a large enough effect; inconclusive = small, poorly fitted or top-dose-only effect, or another doubt; inactive = no such curve, though single readings can be large; an effect the other way counts as inactive or inconclusive.

SMILES	HepG2 viability	IL1B secr inh	TGFb SMAD3 inh	DT40 TDP1 no CPT	TDP1 inh	TDP1 cell CPT
CCN(c1ccccc1)S(=O)(=O)c1c(-c2ccc(C)cc2)csc1C(=O)OC	.	/	?	15µM	.	18µM
Cc1ccc2[nH]c3nc(CCCn4ccnc4-c4ccccc4)nnc3c2c1	/	/	/	/	.[21 µM]	/
Cc1cccc(CNS(=O)(=O)c2ccc(-c3coc(C)n3)cc2)c1	.	/	.	?	.	.
COc1ccc(/C=N/NC(=O)c2sccc2OCc2ccc(F)cc2)cc1OC	.	.	.	23.1µM	.	16.4µM
O=C(c1ccc(CNS(=O)(=O)c2cccc(Cl)c2)cc1)N1CCCCC1	.	.	.	15µM	.	16µM
Clc1ccc(C=NNc2ccccn2)c(Cl)c1	.	.	.	.	/	.
COC(=O)c1sc(NC(=O)COc2ccc(C)cc2)nc1C	.	-63	.	.	.	.
Cc1c(Cl)cccc1NC(=S)NC1CCCC1	.	.	.	.	/	.
CCCCc1nn2c(=O)cc(COC(=O)c3cccc(NC(=O)c4cccc(Cl)c4)c3)nc2s1	.	/	.	.	.	.
COc1ccc(CC(=O)Nc2c(C(=O)N3CCN(c4ccccc4F)CC3)oc3ccccc23)cc1OC	.	/	.	13µM	.	10µM
Cc1ccc(Cc2c(-c3ccc(C)cc3)nc3ccc(Br)cn23)cc1	.	.	.	23µM	/	21µM
CC(C)(C)c1ccc(-n2ncc3c2CCCC3NC(=O)c2ccco2)cc1 (centres undefined)	.	.	.	15µM	/	21µM
CCOC(=O)c1c(C)nn(-c2ccc(NC(=O)c3cccs3)cc2)c1C	.	-96	.	16µM	.	23µM
COC(=O)c1ccccc1NC(=O)Cn1c(=O)n(-c2cccc(OC)c2)c(=O)c2c(C)c(C(=O)N(C)C)sc21	.	/	.	.	.	.
CCOC(=O)c1c(CS(=O)(=O)c2ccccc2)n(C)c2cc(Br)c(O)cc12	.	.	.	?	.	?
Cc1cc(C)n2nc(SCC(=O)c3cc(C)n(-c4cc(C)on4)c3C)nc2n1	.	.	?	10µM	.	10µM
CCC/C(C#CCCN1C(=O)c2ccccc2C1=O)=C1/c2ccccc2C(=O)N1c1ccccc1	.	.	.	?	.	18µM
CC(=O)OCC(=O)C1(O)CCC2C3CCC4=CC(=O)CCC4(C)C3(F)C(O)CC21C (centres undefined)	.	-53	.	.	/	.
CCN1CCN(c2oc(/C=C/c3ccccc3OC)nc2C#N)CC1	.	/	.	?	.	?
Cc1ccc(Cn2c(=N)n(CC(O)c3ccco3)c3ccccc32)cc1 (centres undefined)	.	-74.4	?	16.4µM	.	.
COc1ccccc1OCC(=O)N(Cc1ccc(Cl)cc1)CC1CCCO1 (centres undefined)	.	/	.	?	.	?
COc1cc2c3nnc(-c4ccc(F)cc4)c-3cn(Cc3cccc(F)c3)c2cc1OC	.	.	.	2.59µM	.	2.31µM
Cc1csc(=O)n1CC(=O)OCC(=O)Nc1cc(Cl)ccc1[N+](=O)[O-]	.	.	.	.	.	.
CCc1ccc(OCC(=O)NC(NC(=S)Nc2ccccc2)C(Cl)(Cl)Cl)cc1 (centres undefined)	11µM	?	?	?	.	?
CCOc1ccc(NCc2cccn2-c2nnc(N3CCC(C(=O)NCc4ccccc4Cl)CC3)s2)cc1	.	/	/	11.6µM	.	.
SMILES	HepG2 viability	IL1B secr inh	TGFb SMAD3 inh	DT40 TDP1 no CPT	TDP1 inh	TDP1 cell CPT
Cc1cccc(S(=O)(=O)NC(=O)C2(C)CCN2C(=O)Cc2ccccc2)c1 (centres undefined)	.	.	.	.	/	.
CN[C@@H]1[C@H](O[C@@H]2O[C@H](C)[C@@](O)(CO)[C@H]2O[C@H]2[C@H](O)[C@H](O)[C@H](N=C(N)N)[C@@H](O)[C@@H]2N=C(N)N)O[C@@H](CO)[C@H](O)[C@H]1O	/	/	/	/	.	/
CC(=O)c1cccc(NC(=O)C(C)OC(=O)c2ccc(S(C)(=O)=O)c([N+](=O)[O-])c2)c1 (centres undefined)	14µM	/	11µM	3.2µM	.	2.2µM
CCOC(=O)c1ccc(NC(=O)CSc2nc3cccnc3n2C)cc1	.	.	?	21µM	.	?
CC(O)(c1cccc(F)c1)c1nc(-c2cnc3ccccc3c2)cs1 (centres undefined)	.	.	?	13µM	/	15µM
COc1ccc(/C=C/C(=O)N2CCCc3ccccc32)cc1	.	.	.	23µM	.	26µM
Cc1nc(SCC(=O)N2CCNC2=O)c2ccccc2n1	.	-96	.	?	.	?
COc1ccc(-c2nc3c(c4c2C[C@H](c2ccccc2)OC4)CN(C(=O)N[C@@H](C)c2ccccc2)CC3)c(C)c1	/	/	/	/	.[12.3 µM]	/
C[C@@H]1[C@H](c2ccccc2)OCCS(=O)(=O)N1Cc1cccc(C(F)(F)F)c1	.	/	?	18µM	/	?
COC(=O)[C@@H](NC(=O)c1ccc2c(c1)S(=O)(=O)c1ccccc1C2=O)C(C)C	.	?	.	.	.	.
COC(=O)[C@@]12C[C@@H](CC(=O)NCCC(C)C)C(=O)N(Cc3ccco3)C1=CCC(C)(C)C2	/	.	/	?	/	?
COc1ccc(C(=O)NNC(=O)COc2ccc(Cl)cc2)c(OC)c1	.	.	.	.	.	.
COc1ccc(CN2C[C@@H](CO)O[C@@H](n3cnc4c(N5CCN(CCO)CC5)ncnc43)C2)cc1	.	.	.	.	/	?
CCn1c(SCC(=O)O)nnc1-c1cccnc1	.	.	.	.	.	.
CN(C)c1ccc(CN(Cc2ccco2)C(=O)c2ccc(C(C)(C)C)cc2)cc1	.	/	/	21µM	.	16µM
NSc1nc(N)c2nc(-c3ccccc3)c(-c3ccccc3)nc2n1	.	-51	.	26µM	.	?
Cc1ccc(NC(=O)C(C)SCC(=O)Nc2ccc(F)cc2)cc1S(=O)(=O)N1CCOCC1 (centres undefined)	.	.	.	.	/	?
NS(=O)(=O)c1ccc(NC(=O)COC(=O)c2ncc(Cl)c(Cl)c2Cl)cc1	.	-62	.	.	.	.
CC(Sc1nc(N)cc(=O)[nH]1)C(=O)Nc1ccc(N2CCOCC2)cc1 (centres undefined)	.	.	.	.	/	.
Cn1cc(S(=O)(=O)NC2CCCC2)c(=O)n(C)c1=O	.	.	.	.	/	.
